Most compounds without a hit are left out; they make up all but 4% or so of the library.
Mtb betalactam – beta-lactam sensitization of Mtb H37Rv | M. tuberculosis H37Rv growth with meropenem, percent inhibition | inhibition, % at 25 µM | actives 0.27% (n = 330,000); call rule not given here;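 also: growth measured after seven days incubation then overnight dye step; 0% = bacteria only wells and 100% = bacteria with antibiotic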
CCHF vOTU inh – blocks the CCHF virus ovarian tumor domain protease. actives 0.55% (n = 370,000). inhibition, % at 11.5 µM. CCHFV vOTU protease, Pep-AMC fluorescence; also: 0% = vehicle wells with enzyme and 100% = no enzyme wells
GDH-TPI inh – inhibits GDH-TPI coupling enzymes, artifact for Mtb FBA screen. actives 1.2% (n = 360,000). GDH-TPI coupled enzyme counterscreen, NADH absorbance. inhibition, % at 4.8 µM. AID 588335;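 also: 0% = DMSO wells and 100% = wells lacking the enzyme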
MazF activator – increases E. coli MazEF RNase cleavage of RNA | FAM/BHQ RNA-DNA oligo cleavage fluorescence, 5 h | activation, % at 20 µM | actives 0.32% (n = 350,000) | AID 504720; in the data active = activation above about 50%
Target sequence (P0AE70 whole entry, looked up): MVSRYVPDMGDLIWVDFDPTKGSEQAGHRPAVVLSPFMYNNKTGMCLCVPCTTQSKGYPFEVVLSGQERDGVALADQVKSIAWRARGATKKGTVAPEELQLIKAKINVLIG
FBA Mtb inh – inhibits M. tuberculosis FBA enzyme; purified M. tuberculosis FBA, fluorescence read-out; inhibition, % at 1 µM; actives 2.3% (n = 360,000); AID 588726; in the data active = inhibition above about 27%;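 also: 0% = vehicle and 100% = reference inhibitor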
Target sequence (P9WQA3 whole entry, looked up): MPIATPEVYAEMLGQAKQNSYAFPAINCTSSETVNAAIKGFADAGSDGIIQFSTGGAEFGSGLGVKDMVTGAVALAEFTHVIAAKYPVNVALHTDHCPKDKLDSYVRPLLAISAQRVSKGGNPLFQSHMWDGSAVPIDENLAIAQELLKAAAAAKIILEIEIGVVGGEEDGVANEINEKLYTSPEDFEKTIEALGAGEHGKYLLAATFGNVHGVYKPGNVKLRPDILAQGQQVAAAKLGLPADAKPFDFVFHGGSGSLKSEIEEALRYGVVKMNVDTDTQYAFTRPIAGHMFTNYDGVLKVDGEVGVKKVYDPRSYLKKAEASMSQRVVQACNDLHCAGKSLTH
Numbers without * were called inactive; . = no result given; + = active, no number. Rule as the data show it, unless noted: active = inhibition above about 30%; inactive = the rest.

SMILES	Mtb betalactam	CCHF vOTU inh	GDH-TPI inh	MazF activator	FBA Mtb inh
Nc1nc(Nc2ccccc2)sc1C(=O)c1ccccc1	75	-2	9	-3	-1
O=S(=O)(c1ccc(Cl)c(NC(=S)N/N=C/c2ccc(O)cc2)c1)N1CCOCC1	8	-6	27	19	-3
O=[N+]([O-])c1ccc2[nH]c(O)c(N=Nc3ccc(F)cc3)c2c1	-6	-12	1	316*	-6
CC(=O)NCCn1c(SCC(=O)c2ccccc2)nc2ccccc2c1=O	3	-2	33*	-16	0
COCc1cc(N2CCNC[C@@H]2C)ccc1N1CCN(Cc2ccccc2)[C@H](C)C1	.	2	.	.	.
Cc1ccc2c(c1)Cc1nc3ccccc3nc1-2	4	-66	8	-2	57*
COc1ccc(C=Nn2c(-c3ccc(F)cc3)n[nH]c2=S)cc1OCc1ccccc1	.	0	.	.	.
COC(=O)C1=CN(CCCN2CCCC2=O)C=C(C(=O)OC)C1c1ccccc1C(F)(F)F	-5	-181	22	2	123*
O=C(CNC(=O)c1cccs1)N=Nc1c(O)[nH]c2ccc([N+](=O)[O-])cc12	-3	29	34*	12	-2
CCOC(=O)[C@]12CCCC=C1N(Cc1ccc(OC)cc1)C(=O)[C@@H]2CC(=O)NCc1ccc(C)o1	.	7	.	.	.
COc1cc(-c2nnc(-c3ccco3)o2)ccc1OCc1ccccc1	95	-5	8	-10	121*
CCc1c(C)nc2ncnn2c1Nc1ccc(C(C)=O)cc1	1	12	40*	-7	2
N#Cc1c(NCCN)nc(-c2ccccc2)c2c1CCCC2	-12	5	2	18	9
COc1cc(/C=C(\CC(=O)O)c2nc3ccccc3s2)cc(OC)c1O	4	14	39*	-3	7
Cc1cccc(Nc2nc(NCCCN3CCOCC3)nc(N)c2[N+](=O)[O-])c1	2	21	64*	2	-5
Cc1c(NC(=O)c2ccc(=O)oc2)c(=O)n(-c2ccccc2)n1C	-5	-2	33*	-5	-1
COc1ccc(-c2nc3ccccc3[nH]2)cc1	11	0	8	2	16
CCNC(=S)NNC(=O)c1cccn(Cc2ccc(Cl)cc2Cl)c1=O	0	-4	32*	-1	11
CCOC(=O)c1cc(-c2cccs2)nn1CCC#N	2	10	8	-2	-1
O=C(NCc1ccccc1Cl)C1CCCN(c2nc3ccccc3o2)C1 (centres undefined)	.	2	.	.	.
COc1cc2c(cc1OC)-c1cc(NC3CC3)nc(=O)n1CC2	12	8	37*	4	6
Cc1cc2cc(C#N)c(SCC(=O)Nc3nonc3C)nc2cc1C	6	10	7	63*	5
Cc1cc(OCC(=O)NCCc2ccc(Cl)cc2)c2c(C)cc(=O)oc2c1	0	5	1	6	4
CNc1oc(-c2cccs2)nc1C#N	-14	-229	23	4	+
O=C(Nc1ccccn1)c1ccc([N+](=O)[O-])o1	100	.	9	-6	-2
SMILES	Mtb betalactam	CCHF vOTU inh	GDH-TPI inh	MazF activator	FBA Mtb inh
Cc1c(C)c2c(OCC(=O)NCC(=O)NCC(=O)O)cc3c(c2oc1=O)CCC(C)(C)O3	9	-306	12	8	+
COc1cc2oc(=O)ccc2c(OC)c1CC(O)C(C)(C)O (centres undefined)	-9	12	6	-1	4
O=C(NC1CCCCN(Cc2cccc(Cl)c2)C1=O)c1ccc(-c2ccccc2)cc1 (centres undefined)	.	4	.	.	.
Cc1c[nH]c2cccc(-c3cc4ccccc4o3)c12	.	-37	.	.	.
COC(=O)C1=C(C)N(C)C(=NCc2cc(OC)c(OC)c(OC)c2)NC1c1ccc(C(F)(F)F)cc1 (centres undefined)	.	7	.	.	.
Cc1ccc(-c2cc(C(=O)N3CC(C)OC(C)C3)c3ccccc3n2)o1 (centres undefined)	0	-230	12	1	146*
COc1cc(OC)cc(-c2c(C#Cc3ccsc3)c3cc(-c4cc(F)cc(F)c4)ccc3n2C)c1	2	5	8	-8	0
Cc1cc(=O)c2ccccc2s1	1	22	32*	-4	-3
CCOC(=O)[C@@]12CCCC=C1N(CCc1ccc(Cl)cc1)C(=O)[C@H]2CC(=O)NCC12CC3CC(CC(C3)C1)C2	.	5	.	.	.
N#C/C(=C(/O)c1ccc(Cl)cc1)c1nc2ccccc2[nH]1	1	-10	3	4	2
CCCOc1ncnc2c1[nH]c1ccc(OC)cc12	-1	-17	5	1	18
CN(C)CCNc1oc(/C=C/c2ccccc2)nc1C#N	3	-202	10	1	135*
C[C@H]1CN(C(=O)OC(C)(C)C)CCN1c1ccc(Br)c(C#N)c1	.	5	.	.	.
COc1ccc2[nH]c3c(c2c1)CCN=C3C	100	5	16	7	0
COc1ccc2cc3cc(C(=O)NCCN4CCN(Cc5ccccc5)CC4)oc3nc2c1	70	-269	20	2	+
O=C(c1cccc(S(=O)(=O)N2CCOCC2)c1)N(Cc1nnc(-c2ccccc2Cl)o1)C1CC1	-15	11	6	2	3
CC(=O)N(CN1C(=O)c2ccccc2C1=O)c1cccc(C)c1	-2	-1	7	5	2
CN(C)c1oc(-c2cccs2)nc1C#N	-3	-231	30	1	+
COc1ccc(CCn2c(=N)c(C(=O)NCCN3CCOCC3)cc3c(=O)n4ccccc4nc32)cc1OC	-1	12	5	6	-2
CCOC(=O)c1sc(NC(=O)CSc2n[nH]c(-c3ccccc3)n2)c(C#N)c1C	81	25	33*	1	7
CCCCCCCCN1C(=O)[C@@H](CC(=O)NCc2cccs2)C[C@@]2(C(=O)OC)C1=C[C@H](COCc1ccccc1)O[C@@H]2C	.	23	.	.	.
Cc1ccc(-c2csc(N/N=C/c3ccco3)n2)cc1	93	12	17	11	-2

High-throughput results: PubChem, several laboratories
